{"source": "PubChem BioAssay (EPA / NIEHS)", "note": "Inconclusive results are not listed. Calls of active or inactive are those of the source. Rule for the calls: active = hit-call score of the fitted dose curve at least 0.9, where 1 is the maximum; inconclusive = response in the unintended direction; inactive = score below 0.9."}
{"biological_target": "Glycogen synthase kinase-3 beta (Homo sapiens) (UniProt P49841)", "sequence (P49841 whole entry, looked up)": "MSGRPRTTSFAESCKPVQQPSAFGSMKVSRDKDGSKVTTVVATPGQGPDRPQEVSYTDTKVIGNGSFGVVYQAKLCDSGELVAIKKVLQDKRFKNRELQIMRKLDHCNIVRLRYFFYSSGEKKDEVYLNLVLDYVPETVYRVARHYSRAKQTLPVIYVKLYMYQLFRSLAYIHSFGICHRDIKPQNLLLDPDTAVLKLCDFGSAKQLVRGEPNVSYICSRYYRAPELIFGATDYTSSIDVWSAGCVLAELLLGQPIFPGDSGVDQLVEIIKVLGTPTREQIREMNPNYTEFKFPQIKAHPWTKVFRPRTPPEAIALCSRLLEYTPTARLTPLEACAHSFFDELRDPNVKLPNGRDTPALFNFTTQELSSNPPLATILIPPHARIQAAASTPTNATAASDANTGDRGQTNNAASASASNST", "assay": "NVS_ENZ_hGSK3b: NovaScreen (NVS) Enzymatic Assay for human Glycogen Synthase Kinase-3 beta (GSK3b) (AID 2283165)", "experimental": "NVS_ENZ_hGSK3b is a biochemical, single-readout assay that uses extracted gene-proteins in a cell-free assay. Measurements were taken 1 hour after chemical dosing in a 384-well plate.NVS_ENZ_hGSK3b is one of one assay component(s) measured or calculated from the NVS_ENZ_hGSK3b assay. It is designed to make measurements of enzyme activity, a form of enzyme reporter, as detected with fluorescence intensity signals by Fluorescence and electrophoretic mobility shift technology.Data from the assay component NVS_ENZ_hGSK3b was analyzed into 1 assay endpoint. This assay endpoint, NVS_ENZ_hGSK3b, was analyzed in the positive analysis fitting direction relative to DMSO as the negative control and baseline of activity. Using a type of enzyme reporter, loss-of-signal activity can be used to understand changes in the enzymatic activity as they relate to the gene GSK3B. Furthermore, this assay endpoint can be referred to as a primary readout, because this assay has produced multiple assay endpoints where this one serves a enzymatic activity function. To generalize the intended target to other relatable targets, this assay endpoint is annotated to the kinase intended target family, where the subfamily is serine/threonine kinase.\nBinding assays used specific radioligands (tritiated, iodinated) with non-radioactive competitive displacement ligands in agonist or antagonist protocols (as indicated) and various reference compounds and inhibitors to titrate specific binding to receptors and transporters. Most enzyme assays (CYPs, kinases, phosphatases, proteases, HDACs) used recombinant protein and specific substrates (fluorescence mostly, some colorimetric and radioactive) and inhibitors, followed by a biochemical separation of substrate and product. All assays for the biochemical HTS were initially run in duplicate at a single concentration (10 uM for CYP450 assays and 25 uM for all others). Assay-chemical combinations meeting a pre-defined threshold (e.g., 30% inhibition and other criteria defined below) were then run in singleton concentration-response format with maximum concentration of 20 uM for CYPs and 50 uM for all others. Each assay was run with positive and negative controls, and concurrent controls on every plate. The follow-up (secondary) screen tested active chemical-pairs in concentration series, as well as a few additional assays not tested in the primary screen, some selected negative inactives, and several cases re-run in the concentration series for confirmatory purposes."}
{"molecule": "CN1C(=O)N(c2ccccc2Br)Cc2cnc(Nc3ccc4c(c3)OCC(CO)O4)nc21", "note": "(stereo unspecified)", "AC50": "7.73 µM (active)"}
{"molecule": "CCCCCCCCOC(=O)c1cc(O)c(O)c(O)c1", "outcome": "inactive"}
{"molecule": "CCN(Cc1cccnc1)C(=O)c1cccc(Cl)c1[C@]1(C)C(=O)N(Cc2ccc(OC)cc2OC)c2ccc(Cl)cc21", "outcome": "inactive"}
{"molecule": "COc1ccc2cc(S(=O)(=O)N[C@H](CC(=O)N[C@H](Cc3ccc(CN4[C@H](C)CCC[C@@H]4C)cc3)C(=O)N(C)C(C)C)c3ccc4c(c3)OCO4)ccc2c1", "outcome": "inactive"}
{"molecule": "O=C(O)c1ccccc1-n1cc(C(=O)O)c(=O)c2cc(Nc3c(F)cc(F)cc3Cl)c(Cl)cc21", "outcome": "inactive"}
{"molecule": "O=c1ccc2ccccc2o1", "outcome": "inactive"}
{"molecule": "CC1=CC(=O)/C(=C(/C)O)C(=O)O1", "outcome": "inactive"}
{"molecule": "Oc1ccccc1", "outcome": "inactive"}
{"molecule": "CCCCCCCCCCCCO", "outcome": "inactive"}
{"molecule": "OC12N=C(c3ccccc3)SC1Cc1cc(Cl)ccc12", "note": "(stereo unspecified)", "outcome": "inactive"}
{"molecule": "Clc1cc(Cl)c2c(c1)N=C1CCCCCN1C2", "outcome": "inactive"}
